The values below come from PubChem BioAssay AID1347419 (Sanford-Burnham Center for Chemical Genomics, 2020).

Each structure is given as a SMILES string. Screen size: about 99,000 compounds; about 820 (0.83%) were called active.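 The calls were made as follows: active = Z-score of -3 or lower, scaled per plate to the spread of control and sample wells; inactive = z-score above -3.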 The list comes from a sample in which actives are over-represented; it also holds similar structures and randomly drawn compounds.

For this experiment, the target named is Protein-tyrosine kinase 2-beta (Homo sapiens) (UniProt Q14289). The experiment is described as follows: antagonists of Pyk2 self-association, primary screen, Q293 cells, FERM NanoBiT luminescence, HTS (AID 1347419).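 Also: the deposit names both 25 µM and 10 µM; negative z-score means lost luminescence so less FERM oligomerization.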 Set-up: dose or concentration left out as unconfirmed. To be noted: hits give low values.
Protein-tyrosine kinase 2-beta (Homo sapiens), sequence (Q14289 whole entry, looked up): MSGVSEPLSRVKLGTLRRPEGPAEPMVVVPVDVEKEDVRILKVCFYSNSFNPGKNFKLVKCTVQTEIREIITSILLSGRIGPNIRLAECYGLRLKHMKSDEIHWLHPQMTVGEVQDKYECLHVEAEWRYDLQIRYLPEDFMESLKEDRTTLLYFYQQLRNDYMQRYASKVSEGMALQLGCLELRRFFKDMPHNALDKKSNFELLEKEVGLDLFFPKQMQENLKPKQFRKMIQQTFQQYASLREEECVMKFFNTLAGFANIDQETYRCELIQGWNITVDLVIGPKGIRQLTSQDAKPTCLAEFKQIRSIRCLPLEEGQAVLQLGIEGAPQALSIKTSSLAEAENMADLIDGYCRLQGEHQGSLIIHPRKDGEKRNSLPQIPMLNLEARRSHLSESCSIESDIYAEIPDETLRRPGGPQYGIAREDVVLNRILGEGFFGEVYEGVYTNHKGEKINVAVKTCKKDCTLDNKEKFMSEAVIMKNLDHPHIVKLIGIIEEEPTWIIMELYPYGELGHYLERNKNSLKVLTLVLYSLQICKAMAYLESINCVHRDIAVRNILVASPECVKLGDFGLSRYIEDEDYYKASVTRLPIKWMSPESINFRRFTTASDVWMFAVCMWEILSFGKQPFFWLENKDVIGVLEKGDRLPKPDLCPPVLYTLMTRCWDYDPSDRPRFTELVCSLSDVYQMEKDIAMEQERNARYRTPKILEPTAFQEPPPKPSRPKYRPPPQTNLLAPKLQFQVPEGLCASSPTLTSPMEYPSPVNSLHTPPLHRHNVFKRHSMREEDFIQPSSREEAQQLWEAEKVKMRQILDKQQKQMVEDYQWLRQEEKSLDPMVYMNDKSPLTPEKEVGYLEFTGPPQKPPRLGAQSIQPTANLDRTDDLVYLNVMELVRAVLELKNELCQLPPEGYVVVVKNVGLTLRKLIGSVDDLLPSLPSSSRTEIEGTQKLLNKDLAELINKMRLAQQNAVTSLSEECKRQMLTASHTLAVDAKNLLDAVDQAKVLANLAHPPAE
Regarding `CCOc1ccc(NC(=O)c2ccccc2NS(C)(=O)=O)cc1`, the z-score was -0.27 (inactive).

Take `COc1cccc(NC(=O)c2nn(C34CC5CC(CC(C5)C3)C4)cc2[N+](=O)[O-])c1`: the z-score was -0.19 (inactive).

Regarding `COc1ccc(/C=C/C(=O)Nc2ccc3c(c2)OCCO3)cc1OC`, the z-score was -0.25 (inactive).

Take `CCOc1ccc(C(=O)Nc2cccc(SC)c2)cc1`: the z-score is 0.21 (inactive).

As to `CC(=O)Oc1c(C(=O)c2nnc(C)o2)c(=O)n(Cc2ccccc2)c2ccccc12`, the z-score was 0.7 (inactive).

For `Cc1nc(SCC(=O)c2ccccc2)c([N+](=O)[O-])[nH]1`, the z-score was -0.67 (inactive).

For `COc1cc(C(=O)Nc2nccs2)cc(OC)c1OC`, the z-score is -2.06 (inactive).

On to `CCCC(=O)Nc1ccccc1N1CCN(C(=O)c2ccccc2)CC1`, for which the z-score is -1.16 (inactive).

As to `COc1ccc(S(=O)(=O)N2CCCCC2)cc1Br`, the z-score is -0.87 (inactive).

As for `Cc1cccc(N2CCN(C(=O)c3cccc(S(=O)(=O)N4CCc5ccccc5C4)c3)CC2C)c1` (stereo unspecified), the z-score is 0.72 (inactive).

As to `Fc1ccccc1C(c1nnnn1Cc1ccc2c(c1)OCO2)N1CCN(Cc2ccccc2)CC1` (stereo unspecified), the z-score was -3.73 (active).

For the compound `CCCc1nc2ccccc2c(C(=O)OCc2nnc(-c3cc(OC)c(OC)c(OC)c3)o2)c1CC`, the z-score was -3.12 (active).

For `Cc1nc(-c2ccc(NC(=O)c3cccs3)cc2)cs1`, the z-score is -0.41 (inactive).

As to `Cc1nc2ccccc2n1CC(=O)N/N=C/c1cccs1`, the z-score is 0.4 (inactive).

For `O=S(=O)(NCCc1ccncc1)c1ccccc1`, the z-score is 0.43 (inactive).

As to `O=c1oc2cc(O)ccc2cc1-c1ccc(F)cc1`, the z-score was -0.5 (inactive).

Regarding `Cc1nn(CC(=O)Nc2ccc(N(C)C)cc2)c(C)c1[N+](=O)[O-]`, the z-score was -0.87 (inactive).

As to `CC(C)=C1C2CCC1C1C(=O)N(NC(=O)c3ccco3)C(=O)C21` (stereo unspecified), the z-score was 1.15 (inactive).

Take `Cc1ccc(C(=O)COC(=O)c2cccc(N3C(=O)c4c(C)nc5ccccc5c4C3=O)c2)cc1C`: the z-score was 0.74 (inactive).

With `Cc1ccc(C(=O)C(=S)N2CCOCC2)cc1`, the z-score was -0.25 (inactive).

On to `COCCn1nnnc1C(c1ccccc1Cl)N1CCN(c2ccccc2OC)CC1` (stereo unspecified), for which the z-score was 0.11 (inactive).

For the compound `COc1ccc(S(=O)(=O)N(C)CC(=O)Nc2ccc3c(c2)OCCO3)cc1OC`, the z-score was 0.96 (inactive).

As for `Cc1ccc(N(Cc2ccc(C(=O)Nc3ccccc3C(=O)NCc3ccco3)cc2)S(C)(=O)=O)cc1C`, the z-score was -3.96 (active).

Consider `COc1cc(-c2cc(C(=O)OCC(=O)Nc3ccc4c(c3)OCO4)c3ccccc3n2)cc(OC)c1OC`, for which the z-score is -0.31 (inactive).

With `O=c1c(Cl)c(NCc2ccc(F)cc2Cl)cnn1C12CC3CC(CC(C3)C1)C2`, the z-score was 0.24 (inactive).

As for `O=C(NCCc1ccccc1)C1CCN(S(=O)(=O)c2ccc(Br)s2)CC1`, the z-score is 0.91 (inactive).

As for `COc1cc(OC)nc(N/N=C(\c2ccccc2)c2ccncc2)n1`, the z-score was 2.22 (inactive).

Take `Cc1ccc(Nc2nnc(SCC(=O)c3cc4ccccc4o3)s2)cc1C`: the z-score was -0.02 (inactive).

Turning to `O=c1c(-c2ccc3c(c2)OCCO3)c(C(F)(F)F)oc2cc(O)cc(O)c12`, the z-score is -1.19 (inactive).

Take `COc1ccc(S(=O)(=O)Nc2ccc(S(=O)(=O)N3CCCCC3)cc2)cc1OC`: the z-score is -1.09 (inactive).

Consider `CNc1ccc(NC(C)=O)cc1[N+](=O)[O-]`, for which the z-score is -0.8 (inactive).

As for `CCCc1[nH]nc2c1C(c1c(C)nn(-c3ccccc3)c1Cl)C(C#N)=C(N)O2` (stereo unspecified), the z-score was 0.22 (inactive).

With `N#Cc1c(N)nc2c3c(sc(=N)c2c1N)NC(=O)CC3c1ccccc1Cl` (stereo unspecified), the z-score is -3.47 (active).

Turning to `CS(=O)(=O)N(Cc1ccccc1)c1ccc(C(=O)NN=C2CCCCCC2)cc1`, the z-score was -0.45 (inactive).

For `COc1ccc(N2C(=O)CNC2=S)cc1`, the z-score was 0.4 (inactive).

In the case of `CC1(C)C/C(=C(/C#N)C(N)=O)CCO1`, the z-score is -3.62 (active).

Consider `CCCn1nc(NS(=O)(=O)c2ccccc2)c2cc3cc(C)ccc3nc21`, for which the z-score was -0.3 (inactive).

In the case of `CCn1c(C(C)NC(=O)c2ccc(C)cc2)n[nH]c1=S` (stereo unspecified), the z-score was 0.28 (inactive).

Regarding `COC(=O)N/N=C/c1cn(CCCOc2ccc(C)cc2)c2ccccc12`, the z-score is -1.26 (inactive).

As to `O=C(Nc1ccccc1)c1ccc2c(c1)OCO2`, the z-score is 1.34 (inactive).

On to `CCC(C)(C)n1nnnc1C(c1cccs1)N1CCN(c2nc3ccccc3s2)CC1` (stereo unspecified), for which the z-score was -3.48 (active).

`COc1ccccc1NC(=O)C1=C(C)Nc2nc3ccccc3n2C1c1cccs1` (stereo unspecified): the z-score was -0.65 (inactive).

Consider `COc1ccc(-c2nn(-c3ccccc3)cc2C(=O)Nc2nccs2)cc1OC`, for which the z-score was -3.32 (active).

Regarding `Cc1c(/C=N/N2C(=O)C3C4C=CC(C4)C3C2=O)c2ccccc2n1C` (stereo unspecified), the z-score was 0.37 (inactive).

Turning to `CC(C)(C)NC(=O)c1cccc(NC(=O)Cc2ccc(Br)cc2)c1`, the z-score is -0.17 (inactive).

In the case of `CSCCC(NC(=O)COc1ccccc1)C(=O)Nc1ccc(C)cc1` (stereo unspecified), the z-score is 0.49 (inactive).

As to `OC(COCc1ccco1)CN1CCN(c2ccccc2)CC1` (stereo unspecified), the z-score was 1 (inactive).

As to `COC(=O)C1=NNC2(c3ccc(C)cc3)C(=O)N(c3cccc(C)c3C)C(=O)C12` (stereo unspecified), the z-score is -0.49 (inactive).

With `CCn1c(/C=C/Nc2ccccc2)[n+](CC)c2ccc(C(=O)OCC(F)(F)F)cc21`, the z-score is 1.39 (inactive).

Take `Nc1ccc(-c2nnc(-c3ccc(-c4ccccc4)cc3)o2)cc1`: the z-score is -3.38 (active).

With `COc1ccc(-c2nn3c(-c4ccccc4)nnc3s2)cc1OC`, the z-score is -1.25 (inactive).

On to `c1ccc(-c2cc(-c3nnc4sc(-c5ccccn5)nn34)[nH]n2)cc1`, for which the z-score was -3.26 (active).

For the compound `CC1(c2cccc([N+](=O)[O-])c2)CC(C)(C)N(C(=O)c2ccccc2)c2ccccc21` (stereo unspecified), the z-score is -0.67 (inactive).

For the compound `COc1cccc(C(=O)Nc2cc3c(cc2Br)OCCCO3)c1`, the z-score is 0.23 (inactive).

As for `Cc1ccc(C(C)NC(=O)Cn2nc(C)c([N+](=O)[O-])c2C)cc1` (stereo unspecified), the z-score was 0.63 (inactive).

As for `COC(=O)c1ccc(C(=O)Nc2cc(Cl)ccc2Cl)cc1NC(=O)c1ccccc1C`, the z-score is 0.09 (inactive).

As to `COc1cccc2c1CCC(NC(C)=O)C2=O` (stereo unspecified), the z-score was 0.78 (inactive).

In the case of `COc1ccc(-c2nn(-c3ccccc3)cc2C(=O)Nc2nc(CC(C)=O)ns2)cc1`, the z-score is -3.37 (active).

In the case of `CCCC(=O)N1c2ccccc2NC2=C(C(=O)CCC2)C1c1ccc(F)cc1` (stereo unspecified), the z-score was -0.82 (inactive).

Turning to `COc1ccc(OC)c(-n2cc3c(=O)n(C)c(=O)n(C)c3c2)c1`, the z-score is -0.75 (inactive).

For `COC(=O)c1c(NC(=O)CN2CCN(S(=O)(=O)c3ccccc3[N+](=O)[O-])CC2)sc2c1CCC(C)C2` (stereo unspecified), the z-score is 0.28 (inactive).

With `CCOc1ccc(NC(=S)NC(=O)/C=C/c2ccc(OC)cc2)c([N+](=O)[O-])c1`, the z-score was 0.72 (inactive).

Turning to `COc1ccccc1Oc1ccc(N/C=C2/CCCC2=O)cc1`, the z-score was 0.42 (inactive).

For `Cc1nonc1C(=O)N/N=C/c1ccc(O)cc1`, the z-score is 0.67 (inactive).

Turning to `O=C(Cn1cc(C(=O)c2cccs2)c2ccccc21)NCc1cccs1`, the z-score is -3.3 (active).

`COc1cc(C(=O)Nc2oc(-c3ccccc3)c(-c3ccccc3)c2C#N)cc(OC)c1OC`: the z-score was -3.42 (active).

As for `CCOC(=O)c1cc2cc(-c3c(C(=O)OCC)oc4cc(O)cc(O)c4c3=O)ccc2o1`, the z-score is -3.6 (active).

In the case of `COc1ccc(-c2cc(C(F)(F)F)nc(NCc3cccnc3)n2)cc1`, the z-score was -3.51 (active).

Consider `C=CCn1c(SCC(=O)NCc2ccccc2)nnc1-c1cc(Br)ccc1O`, for which the z-score was -0.9 (inactive).

With `COC(=O)[C@H]1Cc2cnoc2C[C@]1(C)C(=O)O`, the z-score is 1.39 (inactive).

For the compound `CCCCC(=O)Nc1ccc2c(c1)OCCO2`, the z-score is -0.26 (inactive).

For the compound `COc1ccc(C2CC(=O)Nc3sc(=N)c4c(N)c(C#N)c(N)nc4c32)cc1OC` (stereo unspecified), the z-score was -1.89 (inactive).

On to `Cc1cc(C)cc(C(=O)NC(=S)Nc2ccc3[nH]c(=O)[nH]c3c2)c1`, for which the z-score is 0.78 (inactive).

In the case of `COc1cccc(-c2ccc(C#N)c(SCC(=O)NCCc3ccc(Cl)cc3)n2)c1`, the z-score was -0.01 (inactive).

As to `CCCOc1ccc(Cn2ccnc2)cc1[N+](=O)[O-]`, the z-score was 1.5 (inactive).

Consider `CC(NC(=O)C(=O)NN=C1CCC(C(C)(C)C)CC1)c1ccccc1` (stereo unspecified), for which the z-score was -0.32 (inactive).

For the compound `Nc1nc(SCc2ccc([N+](=O)[O-])cc2)c2ncn(C3OC(CO)C(O)C3O)c2n1` (stereo unspecified), the z-score is 1.34 (inactive).

In the case of `CCCc1nc2ccccc2c(C(=O)OCC(=O)c2ccc3c(c2)NC(=O)CO3)c1CC`, the z-score was -1.42 (inactive).

Consider `COC(=O)c1ccc(C(=O)OC)c(NC(=S)N2CCN(c3cc(Cl)ccc3C)CC2)c1`, for which the z-score is 0.27 (inactive).

Regarding `CC1=C(C(=O)Nc2cc(C)ccn2)C(c2cnn(C)c2)C2=C(CC(c3ccccc3)CC2=O)N1` (stereo unspecified), the z-score was 1.36 (inactive).

Regarding `CCCN1C(=O)C(Cc2nc3ccccc3c(=O)n2-c2ccccc2)c2cc(C)ccc21` (stereo unspecified), the z-score was 0.19 (inactive).

On to `Cc1cc([N+](=O)[O-])ccc1NC1CCCC1`, for which the z-score was 0.61 (inactive).

With `CC(C)Nc1nnc(SCC(=O)c2c[nH]c3ccccc23)s1`, the z-score was 0.14 (inactive).

On to `C=CCOC(=O)C1=C(C)NC(SCC(=O)OCC)=C(C#N)C1c1ccc(C)cc1` (stereo unspecified), for which the z-score was -1.05 (inactive).

With `N#C/C(=C\c1ccc(N2CCOCC2)o1)C(=O)N1CCOCC1`, the z-score was 0.12 (inactive).

On to `Cc1ccc2nc(-c3cccnc3)c(NC3CCCC3)n2c1`, for which the z-score was 0.15 (inactive).

With `Cc1cccc(N2CCN(C(c3ccccc3)c3nnnn3CC3CCCO3)CC2)c1C` (stereo unspecified), the z-score was -3.18 (active).

Take `CC(NC(=O)COC(=O)C1CCN(S(=O)(=O)c2ccccc2C(F)(F)F)CC1)c1ccccc1` (stereo unspecified): the z-score was -0.04 (inactive).

With `CC(=O)Nn1cc2c(=O)n(C)c(=O)n(C)c2c1`, the z-score was 1.08 (inactive).

With `Cc1ccc(C(=O)N/C(=C/c2cccnc2)C(=O)O)cc1`, the z-score is 0.41 (inactive).

Consider `CCCCCCc1cc2cc(-c3nnc(-c4ccccc4)o3)c(=O)oc2cc1O`, for which the z-score was -3.06 (active).

In the case of `Cc1cc(SCC(=O)c2ccccc2)nc(SCC(=O)c2ccccc2)n1`, the z-score is -3.01 (active).

As to `CC(C)OCCCNc1ncnc2c1[nH]c1ccc(F)cc12`, the z-score is -1.09 (inactive).

`CCC(C)(C)n1nnnc1C(c1ccccc1OC)N1CCSCC1` (stereo unspecified): the z-score was -0.08 (inactive).

With `COc1ccc(-c2nnc(SCc3cccnc3)o2)cc1`, the z-score was -0.08 (inactive).

For `CCNC(=S)N1CCN(c2ncccn2)CC1`, the z-score was 0.25 (inactive).
